Experimental data reported in PubChem BioAssay (EPA / NIEHS).
Active and inactive are the calls of the source. The calls were made as follows: active = hit-call score of the fitted dose curve at least 0.9, where 1 is the maximum; inactive = score below 0.9.

Experiments:
[1] = ATG_CRE_CIS: Attagene CIS-FACTORIAL HepG2 Assay for human cAMP Responsive Element (CRE) binding protein 3 (AID 2282926); conditions: HepG2 CRE cis-reporter, Attagene multiplexed mRNA; actives raise or lower the signal
In short: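 We dosed HepG2 cells bearing multiple cis-promoter reporter units for 24 h and measured reporter mRNA by RT-PCR with capillary electrophoresis detection. Bidirectional concentration-response fitting used DMSO as negative control.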

[2] = ATG_CMV_CIS: Attagene CIS-FACTORIAL HepG2 Assay for human CMV (Internal Marker) (AID 2282928); conditions: HepG2 CMV promoter reporter, transcription factor profiling; actives raise or lower the signal;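 also: endpoint acts as a background internal control marker rather than a target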
In short: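 After transient transfection of HepG2 with reporter transcription units driven by cis-regulatory promoters, cells receive test chemical for 24 h. Labeled reporter amplicons, digested with HpaI, are sized and quantified by capillary electrophoresis against DMSO.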

[3] = ATG_DR4_LXR_CIS: Attagene CIS-FACTORIAL HepG2 Assay for human Liver X Receptor (LXR), DR4 submotif (AID 2282929); conditions: HepG2 Attagene DR4 cis-reporter, mRNA transcription; actives raise or lower the signal
In short: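 Total RNA from 24 h-treated, MRTU-transfected HepG2 cells underwent reverse transcription, PCR, fluorescent primer extension and restriction digestion before capillary electrophoresis. Both increases and decreases in reporter signal were fitted against DMSO.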

[4] = ATG_AP_1_CIS: Attagene CIS-FACTORIAL HepG2 Assay for human Activator Protein 1 (AP-1) (AID 2282931); conditions: HepG2 Attagene cis-factorial AP-1 reporter mRNA; actives raise or lower the signal
In short: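 HepG2, transient cis-reporter transfection; 24 h; readout RT-PCR/CE fluorescence; DMSO baseline, gain and loss fitted.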

[5] = ATG_AP_2_CIS: Attagene CIS-FACTORIAL HepG2 Assay for human Activator Protein 2 (AP-2) (AID 2282932); conditions: HepG2 AP-2 cis-reporter, Attagene transcription factor profiling; actives raise or lower the signal
In short: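 HepG2, transient MRTU transfection, cis-regulated reporters; 24 h compound exposure; RNA isolated, RT-PCR, 6-FAM labelling, HpaI digest, CE fluorescence. DMSO = negative control/baseline, bidirectional fit.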

[6] = ATG_BRE_CIS: Attagene CIS-FACTORIAL HepG2 Assay for human Bone Morphogenetic Protein (BMP) Response Element (BRE) (AID 2282933); conditions: HepG2 BMP response element reporter, Attagene transcription factor profiling; actives raise or lower the signal
In short: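 After a 24 h chemical treatment, transiently transfected HepG2 cells were lysed for RNA; reporter transcripts were quantified by fluorescent RT-PCR and capillary electrophoresis, normalised to DMSO.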

[7] = ATG_E_Box_CIS: Attagene CIS-FACTORIAL HepG2 Assay for human Enhancer Box (E-box) (AID 2282936); conditions: HepG2 E-box cis-reporter transcription, actives raise or lower the signal
In short: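 Cells: HepG2 (human liver), transient MRTU transfection. Exposure 24 h. RNA → oligo(dT) RT → PCR → 6-FAM label → HpaI → CE. Activity fitted both directions relative to DMSO.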

[8] = ATG_M_61_CIS: Attagene CIS-FACTORIAL HepG2 Assay for M61 Transcription Factor (Internal Marker) (AID 2282937); conditions: HepG2 Attagene CIS-FACTORIAL M61 internal marker reporter; actives raise or lower the signal
In short: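 Transfect HepG2 with MRTUs; dose 24 h; isolate RNA; reverse-transcribe with DNase I treatment; PCR-amplify, FAM-label and cut with HpaI for 2 h at 37 C; resolve by CE. Bidirectional fitting against DMSO.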

[9] = ATG_EGR_CIS: Attagene CIS-FACTORIAL HepG2 Assay for human Early Growth Response 1 (EGR1) (AID 2282938); conditions: HepG2 Attagene CIS-FACTORIAL EGR reporter mRNA; actives raise or lower the signal
In short: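 After a 24 h treatment of transiently transfected HepG2 cells, total RNA was reverse-transcribed and reporter sequences PCR-amplified, labelled and run on capillary electrophoresis. Reporters sit under cis-regulatory promoters sensing endogenous factors.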

[10] = ATG_M_19_CIS: Attagene CIS-FACTORIAL HepG2 Assay for M19 Transcription Factor (Internal Marker) (AID 2282939); conditions: HepG2 Attagene CIS-FACTORIAL M19 internal marker reporter; actives raise or lower the signal
In short: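 In this multiplexed cell assay, transiently transfected HepG2 reporter units report endogenous transcription-factor activity; after 24 hours of treatment, labelled reporter cDNA fragments are quantified by capillary electrophoresis and fitted bidirectionally against DMSO.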

[11] = ATG_Ets_CIS: Attagene CIS-FACTORIAL HepG2 Assay for human Erythroblast Transformation Specific (ETS) (AID 2282941); conditions: HepG2 ETS cis-reporter transcription, actives raise or lower the signal
In short: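 Human HepG2 hepatoma cells were transiently transfected with promoter-driven reporter constructs and treated for 24 hours. Reporter transcripts were quantified by RT-PCR with fluorescent primer extension; bidirectional curve fitting used DMSO as reference.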

[12] = ATG_FoxO_CIS: Attagene CIS-FACTORIAL HepG2 Assay for human Forkhead box O (FoxO) (AID 2282943); conditions: HepG2 Attagene cis-reporter, FoxO element, mRNA; actives raise or lower the signal
In short: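 HepG2, transient MRTU transfection (cis element, endogenous TFs). Dose 24 h. TriZol RNA → oligo(dT) RT → PCR → 6-FAM primer extension → HpaI cut → CE. Gain/loss vs DMSO.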

[13] = ATG_ISRE_CIS: Attagene CIS-FACTORIAL HepG2 Assay for human Interferon Regulatory Factor 1 (IRF1) binding to an Interferon-Stimulated Response Element (ISRE) (AID 2282948); conditions: HepG2 ISRE cis-reporter (Attagene), mRNA transcription readout; actives raise or lower the signal
In short: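 Cell-based cis-reporter assay; HepG2; 24 h exposure; reporter mRNA by RT-PCR plus capillary electrophoresis fluorescence; activity in either direction scored relative to DMSO.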

[14] = ATG_M_06_CIS: Attagene CIS-FACTORIAL HepG2 Assay for M06 Transcription Factor (Internal Marker) (AID 2282950); conditions: HepG2 Attagene CIS-FACTORIAL M06 internal marker reporter; actives raise or lower the signal
In short: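 One of many multiplexed endpoints: HepG2 reporter mRNA after 24 h dosing, detected by RT-PCR and capillary electrophoresis fluorescence; gain or loss of signal analysed against DMSO.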

[15] = target: Paired box protein Pax-6 (Homo sapiens) (UniProt P26367); assay: ATG_Pax6_CIS: Attagene CIS-FACTORIAL HepG2 Assay for human Paired Box 6 (PAX6) (AID 2282956); conditions: HepG2 CIS-FACTORIAL PAX6 reporter transcription, RNA readout; actives raise or lower the signal
Sequence of Paired box protein Pax-6 (Homo sapiens) (P26367 whole entry, looked up): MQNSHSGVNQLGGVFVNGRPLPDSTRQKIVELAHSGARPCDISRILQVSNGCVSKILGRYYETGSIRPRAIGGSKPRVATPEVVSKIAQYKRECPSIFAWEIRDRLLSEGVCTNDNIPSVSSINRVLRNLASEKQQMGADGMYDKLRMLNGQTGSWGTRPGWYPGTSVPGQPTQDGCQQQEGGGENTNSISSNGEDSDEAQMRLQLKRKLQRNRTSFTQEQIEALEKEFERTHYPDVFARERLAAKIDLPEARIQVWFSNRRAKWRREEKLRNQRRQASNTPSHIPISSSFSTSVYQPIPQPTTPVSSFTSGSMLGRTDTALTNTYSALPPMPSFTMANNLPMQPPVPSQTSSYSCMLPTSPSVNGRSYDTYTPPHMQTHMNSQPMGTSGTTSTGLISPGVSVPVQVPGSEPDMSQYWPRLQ
In short: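 Multiplexed cis-reporter HepG2 system; 24 h treatment; reporter mRNA read by RT-PCR/CE fluorescence; bidirectional fit vs DMSO.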

[16] = ATG_SREBP_CIS: Attagene CIS-FACTORIAL HepG2 Assay for human Sterol Regulatory Element Binding (SREBP) (AID 2282962); conditions: HepG2 Attagene cis-factorial SREBP reporter, mRNA; actives raise or lower the signal
In short: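 mRNA induction of transfected cis-promoter reporters in HepG2 cells, 24 h post-dose. Detection: RT-PCR with 6-FAM-labelled products, HpaI digest, capillary electrophoresis. DMSO served as negative control and baseline.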

[17] = ATG_TA_CIS: Attagene CIS-FACTORIAL HepG2 Assay for human TA Basal Promoter (AID 2282964); conditions: HepG2 Attagene CIS-factorial TA basal promoter reporter; actives raise or lower the signal
In short: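 Transient MRTU transfection of HepG2 preceded 24 h compound exposure. Reporter mRNA levels were then read by RT-PCR with capillary electrophoresis, and this background-control endpoint was fitted bidirectionally to DMSO.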

[18] = ATG_TCF_b_cat_CIS: Attagene CIS-FACTORIAL HepG2 Assay for human T-Cell-Factor with beta-catenin (TCF/b-cat) (AID 2282965); conditions: HepG2 TCF/beta-catenin cis-reporter transcription, actives raise or lower the signal
In short: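 Endogenous transcription factor activity is captured through cis-promoter reporter constructs transiently introduced into human HepG2 liver cells. Induced reporter mRNA is measured after 24 h and fitted bidirectionally relative to DMSO.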

[19] = ATG_TGFb_CIS: Attagene CIS-FACTORIAL HepG2 Assay for human Transforming Growth Factor (TGF) (AID 2282967); conditions: HepG2 Attagene CIS TGFb reporter, mRNA transcription; actives raise or lower the signal
In short: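 After a 24-hour incubation with compound, transfected HepG2 cells were lysed for RNA; reporter cDNA was amplified, fluorescently end-labeled and separated by CE. DMSO served as baseline for bidirectional fits.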

[20] = ATG_Oct_MLP_CIS: Attagene CIS-FACTORIAL HepG2 Assay for human Octamer-Binding Transcription Factor (Oct) (AID 2282993); conditions: HepG2 Attagene cis-factorial Oct reporter, mRNA; actives raise or lower the signal
In short: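 Transfected HepG2 cells, 24 h treatment. Reporter mRNA quantified by RT-PCR–capillary electrophoresis; bidirectional fitting against DMSO.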

Measured: AC50

CCCC(=O)OC/C=C(\C)CCC=C(C)C
inactive: [1] | [2] | [3] | [4] | [5] | [6] | [7] | [8] | [9] | [10] | [11] | [12] | [13] | [14] | [15] | [16] | [17] | [18] | [19] | [20]

COc1ccccc1OCC(O)CO (stereo not given)
inactive: [1] | [2] | [3] | [4] | [5] | [6] | [7] | [8] | [9] | [10] | [11] | [12] | [13] | [14] | [15] | [16] | [17] | [18] | [19] | [20]

CC1=C(CC(=O)O)c2cc(F)ccc2/C1=C\c1ccc(S(C)=O)cc1 (stereo not given)
inactive: [1] | [2] | [3] | [4] | [5] | [6] | [8] | [9] | [10] | [11] | [12] | [14] | [15] | [16] | [17] | [18] | [19] | [20]
active: [7] 43.4 µM | [13] 44.9 µM

O=[N+]([O-])c1ccc2nc[nH]c2c1
inactive: [1] | [2] | [3] | [4] | [5] | [6] | [7] | [8] | [9] | [10] | [11] | [12] | [13] | [14] | [15] | [16] | [17] | [18] | [19] | [20]
